Pf apPOL block: Pf-apPOL DNA polymerase inhibition; Recombinant Pf-apPOL, molecular beacon fluorescence, 1.5 h; 210,000 tested, 0.25% active; AID 1794808; inhibition, % at 10 µM
mHTT-CaM PPI inh: inhibitors of human mutant huntingtin-calmodulin interaction; AlphaScreen His-mHTT/GST-CaM binding, luminescence; inhibition, % at 15 µM; 190,000 tested, 3.6% active;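 note: 0% = both proteins with DMSO and 100% = one protein alone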
* = called active by the depositor; / = no result shown; ! = not confirmed by another sample. Only a selection was taken, and hits are over-represented in it overall. Cut-off read from the data, not from the text of the source: active = inhibition above about 50%; inactive = the rest.

SMILES | Pf apPOL block | mHTT-CaM PPI inh
Cc1ccc(S(=O)(=O)N=C2C=C(NS(=O)(=O)c3ccccc3)C(=O)c3ccccc32)cc1 | 5 | 66*
COc1cc(OC)c(NC(=O)c2ccc(C(C)(C)C)cc2)cc1Cl | -2 | -2
O=C(c1nc(-c2cccc(F)c2)n2c1CCCCC2)N1CCN(c2ccccc2)CC1 | -4 | 78*
COc1ccccc1C1=NOC(C(=O)Nc2ccccc2SC)C1 (centres undefined) | -1 | -26
COc1cc(/C=C2/C(=O)N(c3ccccc3)N=C2C)cc([N+](=O)[O-])c1O | 1 | 57*
COc1cccc(C2Oc3c(OC)cccc3C3CC(c4cccs4)=NN32)c1 (centres undefined) | -17 | 42
O=C(Nc1nc(-c2ccco2)cs1)c1ccc(-n2cccn2)nn1 | 30 | 56*
CC(C)(C)c1ccc(C=C2SC(=S)N(CCC(=O)O)C2=O)cc1 | 1 | 34
CCCCc1ccc(NC(=O)C=C2SC(=O)NC2=O)cc1 | -7 | 8
CCc1ccc(NC(=O)C2CC(=O)N(CCc3c[nH]c4ccc(F)cc34)C2)cc1 (centres undefined) | -2 | 57*
COc1cccc(CNC(=O)C2(C)CCCN(C(=O)c3ccccc3C)C2)c1 (centres undefined) | 7 | -1
COc1cc(O)c(C(CC(=O)N2CCCC2)c2ccc3c(c2)OCO3)c(OC)c1 (centres undefined) | 0 | 13
CC(C)CCNC(=O)N1CC2CCCN2c2ccccc21 (centres undefined) | -3 | 56*
COc1ccc([C@H]2C=C3CNS(=O)(=O)[C@H]3C[C@H]2OC(=O)c2cccs2)cc1 | -7 | 12
Cn1nc(C(=O)NCc2ccccc2)c2c1CCN(C(=O)c1ccccc1)C2 | 1 | 36
Cn1c(CN2CCN(C(=O)c3ccc(Br)o3)CC2)nc2ccccc21 | -4 | -3
COc1cc(C(=O)Nc2ccc(-c3nc4ncccc4o3)cc2)cc(OC)c1OC | 3 | 0
CC(C)c1cc(C2CCCN2C(=O)c2cc(-c3ccc4c(c3)OCO4)on2)no1 (centres undefined) | -1 | 8
CCCNC(=O)Cc1c[nH]c2ncccc12 | 0 | -7
CCOc1ccc(C(C)NC(=O)c2cc(NC(C)=O)cc3nc(C)ccc23)cc1 (centres undefined) | 10 | 50
COc1ccc(C2=NN(CC(=O)N(C)Cc3ccccc3)C(=O)CC2)cc1 | -1 | 15
O=[N+]([O-])c1ccc(CSc2nnc(-c3ccc(Cl)cc3Cl)o2)cc1 | -5 | 3
COc1cc(C(=O)c2cc(Br)ccc2N)cc(OC)c1OC | 5 | 46
COc1cc(/C=C2/NC(=O)N(Cc3ccc(Cl)cc3)C2=O)cc(Br)c1O | 0 | 39
CCC(=O)Nc1cccnc1-c1ccc(C(=O)NCc2cccc(C)c2)cc1 | -1 | 2
SMILES | Pf apPOL block | mHTT-CaM PPI inh
CCCN1CCN(C(=O)c2cccc(N3CCNC(c4ccccc4)C3)n2)CC1 (centres undefined) | -21 | 8
COc1ccc(OC(C)C(=O)NCCc2ccccc2)cc1 (centres undefined) | 6 | -3
COCCC1CCN(C(=O)CN(C)C(=O)Cc2ccccc2C)CC1 | -6 | -7
COc1cccc(CN2CCC3(CC2)N=C(c2ccccc2)C(=O)N3)c1 | 1 | 58*
CS(=O)(=O)c1ccc(N2CC(c3nnc(NC(=O)c4ccccc4)o3)CC2=O)cc1 (centres undefined) | 2 | 47
COc1ccc(C2CC(c3cccc(Br)c3)Nc3ncnn32)cc1OC (centres undefined) | 1 | 39
O=C1NC(=O)N(Cc2ccc(F)cc2)C(=O)/C1=C\c1cc2c(cc1[N+](=O)[O-])OCO2 | 3 | 67*
O=[N+]([O-])c1cc(C(F)(F)F)cc([N+](=O)[O-])c1Sc1nc2ccccc2[nH]1 | 3 | 99*
COc1ccc(C(=O)N2CCCCCC2)cc1OC | -12 | -29
O=C1c2[nH]nc(-c3ccc(F)cc3)c2C(c2ccccc2[N+](=O)[O-])N1c1ccccc1 (centres undefined) | -1 | 83*
Cc1cc(C)nc(-n2nc(C)c3c2CC(c2ccc(F)cc2)CC3=O)n1 (centres undefined) | 0 | 10
CSc1ccccc1NC(=O)C1CC(c2ccc(F)cc2)=NO1 (centres undefined) | -5 | -7
COc1ccc(OC(=O)OCC(C)C)cc1 | 3 | -12
CC(C)N1CCN(C(=O)C2CCc3sc(C(=O)N(C)C)cc3C2)CC1 (centres undefined) | -4 | 0
COc1ccc(/C=C2\SC(=O)N(CNc3ccccc3OC)C2=O)cc1 | -2 | 32
CCOc1ccc(C(=O)N2CCC(c3noc(-c4ccccc4OC)n3)CC2)cc1 | -3 | 9
Cn1ccc2c(-c3ccc4[nH]ccc4c3)cc3c(c21)C1CCC3O1 (centres undefined) | 0 | 56*
Fc1ccc(N2COc3ccc(Cl)cc3C2)cc1 | -5 | 50*
Cc1cc(N2CCN(C)CC2)nc2ccc(NC(=O)/C=C/c3cccs3)cc12 | 0 | 76*
O=C(c1ccc2[nH]ccc2c1)N1CCC2(CC1)NC(=O)N(Cc1cccc(Cl)c1)C2=O | -7 | 19
COc1cc(N)ccc1Cc1ccc(N)cc1OC | -2 | 29
O=C(c1cccs1)N1C[C@H](O)[C@@H](n2cc(C3CC3)nn2)C[C@@H]1c1ccc(Cl)cc1 | -6 | 10
CCC1=NN(C(=O)c2cccc(C)c2O)C(O)(c2ccc(Br)cc2)C1 (centres undefined) | -4 | 87*
CC(=O)Nc1ccc(Cl)c2c1C(=O)c1ccccc1C2=O | 10 | 5
CC(=O)Nc1ccc(S(=O)(=O)Nc2ccc(C)cc2[N+](=O)[O-])cc1 | 0 | 51*
SMILES | Pf apPOL block | mHTT-CaM PPI inh
COc1ccccc1C1CC(c2ccc(Br)cc2)=NN1C(=O)c1cccnc1 (centres undefined) | -3 | 53*
O=C(NCc1ccccn1)c1ccc(S(=O)(=O)N2CCOCC2)cc1 | -1 | -6
COCC1CCN(C(=O)c2cc3c(s2)CN(C2CC2)C3)CC1 | -1 | 22
Nc1ccc(Nc2ccc(N)cc2S(=O)(=O)O)cc1 | / | 97*
COCCNC(=O)C1CCN(Cc2cc3ccccc3n2Cc2ccccc2Cl)CC1 | 0 | 83*
O=S(=O)(Cc1ccccc1)N1CCC(Oc2cccc(C(F)(F)F)c2)CC1 | -8 | -25
CC(=O)N(CN1C(=O)c2ccc([N+](=O)[O-])cc2C1=O)c1ccc(Oc2ccc(Cl)cc2)cc1 | 92* | 3
COc1c(-c2cc(C(F)(F)C(F)F)[nH]n2)c(O)c(OC)c2occc12 | -3 | 21
Cc1[nH]n2c(=O)cc(Cc3ccccc3)nc2c1-c1ccc(Cl)cc1 | -3 | 62*
COc1cc(CN2CCc3nc(N4CCC(C)CC4)ncc3C2)cc(OC)c1OC | -6 | 34
Cc1cc2c(N3CCC(C(=O)Nc4ccc(C)c(F)c4)CC3)nccc2s1 | -1 | 7

Source: PubChem
